Assay results published in PubChem BioAssay (NCATS).
Records with an inconclusive call do not appear. Activity calls are given as the source filed them. Calls follow the shape of the dose curve; as a rule, active = well fitted curve in the direction sought with a large enough effect; inconclusive = small, poorly fitted or top-dose-only effect, or another doubt; inactive = no such curve, though single readings can be large; an effect the other way counts as inactive or inconclusive.

Key:
[1] = tested on: CRL-7250; experiment: Cytotoxic Profiling of Annotated Libraries Using Quantitative High-Throughput Screening (AID 1296008); conditions: Five cell lines viability, CellTiter-Glo ATP luminescence, 48-72 h; max response: hits give low values; also: nearly all actives have a fitted effect of over 60% in size; as to max response: % is scaled to controls: 0 for no effect and ±100 for the full control effect
Method in brief: (§1)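 Cytotoxicity was measured as CellTiter-Glo ATP luminescence, read after 10 min at room temperature. Compound treatment of the cells lasted 48 or 72 hr at 37 degrees Celsius in a qHTS format.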

[2] = tested on: HEK293; experiment: as above; conditions: Five cell lines viability, CellTiter-Glo ATP luminescence, 48-72 h; max response: hits give low values
Method in brief: as §1

[3] = tested on: HaCat; experiment: as above; conditions: Five cell lines viability, CellTiter-Glo ATP luminescence, 48-72 h; max response: hits give low values
Method in brief: as §1

[4] = tested on: KB-3-1; experiment: as above; conditions: Five cell lines viability, CellTiter-Glo ATP luminescence, 48-72 h; max response: hits give low values
Method in brief: as §1

[5] = tested on: NIH3T3; experiment: as above; conditions: Five cell lines viability, CellTiter-Glo ATP luminescence, 48-72 h; max response: hits give low values
Method in brief: as §1

[6] = tested on: NIH3T3; experiment: qHTS assay to identify novel small-molecules to repurpose for Merkel cell carcinoma treatment (AID 1296009); conditions: MCC and control cell lines, CellTiter-Glo viability, 72 h; at 44.8 µM (top of the series) unless noted; also: nearly all actives have a fitted effect of over 60% in size
Method in brief: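 72 hr, 37 degree celsius; NPC 8-pt / MIPE 11-pt dose response; compound pinned in DMSO; CellTiter-Glo, 10 min RT, luminescence; normalized to no-cell and DMSO controls.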

[7] = tested on: C33A; experiment: Primary qHTS to identify gynecologic anti-cancer compounds using libraries of approved drugs and bioactive compounds (AID 1345084); conditions: Gynecologic cancer cell panel viability, ATPlite luminescence, 48 h; series mostly up to 57.5 µM; also: % is scaled to controls: 0 for no effect and ±100 for the full control effect; nearly all actives have a fitted effect of over 55% in size
Method in brief: (§2)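 Cytotoxicity screen measuring ATP content by luciferase luminescence. Each compound is applied at five concentrations for 48 h at 37 C with 5% CO2.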

[8] = tested on: CAOV3; experiment: as above; conditions: Gynecologic cancer cell panel viability, ATPlite luminescence, 48 h; series mostly up to 57.5 µM
Method in brief: as §2

[9] = tested on: CASKI; experiment: as above; conditions: Gynecologic cancer cell panel viability, ATPlite luminescence, 48 h; series mostly up to 57.5 µM
Method in brief: as §2

[10] = tested on: Es-2; experiment: as above; conditions: Gynecologic cancer cell panel viability, ATPlite luminescence, 48 h; series mostly up to 57.5 µM
Method in brief: as §2

[11] = tested on: HeLa; experiment: as above; conditions: Gynecologic cancer cell panel viability, ATPlite luminescence, 48 h; series mostly up to 57.5 µM
Method in brief: as §2

[12] = tested on: Hek293T; experiment: as above; conditions: Gynecologic cancer cell panel viability, ATPlite luminescence, 48 h, control line for the selectivity index; series mostly up to 57.5 µM
Method in brief: as §2

[13] = tested on: JEG-3; experiment: as above; conditions: Gynecologic cancer cell panel viability, ATPlite luminescence, 48 h; series mostly up to 57.5 µM
Method in brief: as §2

[14] = tested on: OV90; experiment: as above; conditions: Gynecologic cancer cell panel viability, ATPlite luminescence, 48 h; series mostly up to 57.5 µM
Method in brief: as §2

[15] = tested on: PA-1; experiment: as above; conditions: Gynecologic cancer cell panel viability, ATPlite luminescence, 48 h; series mostly up to 57.5 µM
Method in brief: as §2

[16] = tested on: TAB113; experiment: qHTS profiling for inhibitors of Plasmodium falciparum proliferation (AID 504749);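 also: 0% = DMSO vehicle and full inhibition = artemisinin control; nearly all actives have a fitted effect of over 60% in size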; conditions: P. falciparum in erythrocytes, SYBR Green DNA, 72 h; series mostly up to 28.7 µM
Method in brief: (§3)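 Infected RBCs, 0.3% parasitemia/2.5% Hct final; cpd 72 h, 37 C, 5% CO2; lysis buffer with saponin/triton/SYBR Green I, o/n RT dark; FI 485/535; norm. to artemisinin (0.29 uM) and DMSO.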

[17] = tested on: TAB165; experiment: as above; conditions: P. falciparum in erythrocytes, SYBR Green DNA, 72 h; series mostly up to 28.7 µM
Method in brief: as §3

[18] = tested on: W2; experiment: as above; conditions: P. falciparum in erythrocytes, SYBR Green DNA, 72 h; series mostly up to 28.7 µM
Method in brief: as §3

CC(/C=C/C=C(\C)C(=O)O[C@@H]1O[C@H](CO[C@@H]2O[C@H](CO)[C@@H](O)[C@H](O)[C@H]2O)[C@@H](O)[C@H](O)[C@H]1O)=C\C=C\C=C(C)\C=C\C=C(/C)C(=O)O[C@@H]1C[C@](O)(C(=O)O)C[C@@H](O)[C@H]1OC(=O)/C=C/c1ccc(O)c(O)c1
inactive: max response [1] -12.4% | max response [2] 2.1% | max response [3] 1.58% | max response [4] 5.86% | outcome [5] | outcome [6] inactive [at 9.27 µM] | activity change, negative = cytotoxicity [7] 17.9% [at 11.6 µM] | activity change, negative = cytotoxicity [8] -20% [at 11.6 µM] | activity change, negative = cytotoxicity [9] 21.7% [at 11.6 µM] | activity change, negative = cytotoxicity [10] 1.04% [at 11.6 µM] | activity change, negative = cytotoxicity [11] 2.81% [at 11.6 µM] | activity change, negative = cytotoxicity [12] -2.06% [at 11.6 µM] | activity change, negative = cytotoxicity [13] 7.27% [at 11.6 µM] | activity change, negative = cytotoxicity [14] 8.2% [at 11.6 µM] | activity change, negative = cytotoxicity [15] -12.7% [at 11.6 µM]

CCC(CC)CC1(C(=O)Nc2ccccc2SC(=O)C(C)C)CCCCC1
inactive: outcome [1] | max response [2] -10.7% | max response [3] -14% | max response [4] 0.494% | outcome [5] | outcome [6] | Potency [7] | Potency [8] | outcome [9] | Potency [10] | Potency [11] | Potency [12] | Potency [13] | Potency [14] | Potency [15]

Cc1ncc(Cl)cc1NCc1ccc(C(=O)NC(CC2CCCC2)C(=O)NC2CC2)s1 (stereo not drawn)
inactive: outcome [1] | max response [2] -15.8% | max response [3] -11.9% | max response [4] -1.73% | outcome [5] | outcome [6] | Potency [7] | Potency [8] | outcome [9] | Potency [10] | Potency [11] | Potency [12] | Potency [13] | Potency [14] | Potency [15]

CC(C)=CCC[C@](C)(O[C@@H]1O[C@H](CO)[C@@H](O)[C@H](O)[C@H]1O)[C@H]1CC[C@]2(C)[C@@H]1[C@H](O)CC1[C@@]3(C)CC[C@H](O)C(C)(C)C3[C@@H](O[C@@H]3O[C@H](CO)[C@@H](O)[C@H](O)[C@H]3O[C@@H]3O[C@@H](C)[C@H](O)[C@@H](O)[C@H]3O)C[C@]12C (stereo partly drawn)
inactive: max response [1] -1.6% | max response [2] -1.21% | max response [3] -12.1% | max response [4] 8.47% | outcome [5] | outcome [6] inactive [at 9.27 µM] | activity change, negative = cytotoxicity [7] -11.8% [at 11.6 µM] | activity change, negative = cytotoxicity [8] -9.95% [at 11.6 µM] | activity change, negative = cytotoxicity [9] -3.66% [at 11.6 µM] | activity change, negative = cytotoxicity [10] 5.12% [at 11.6 µM] | activity change, negative = cytotoxicity [11] 11.5% [at 11.6 µM] | activity change, negative = cytotoxicity [12] -2.65% [at 11.6 µM] | activity change, negative = cytotoxicity [13] -0.108% [at 11.6 µM] | activity change, negative = cytotoxicity [14] -3.64% [at 11.6 µM] | activity change, negative = cytotoxicity [15] 24.4% [at 11.6 µM]

Cc1nnc(-c2sc(NC(=O)[C@H](C(C)C)n3c(=O)[nH]c4ccccc4c3=O)nc2C)o1
inactive: max response [1] -59.8% | max response [2] -6.7% | max response [3] -23.8% | max response [4] 8.7% | outcome [5] | outcome [6] | Potency [7] | Potency [8] | outcome [9] | Potency [11] | Potency [12] | Potency [13] | Potency [14] | Potency [15]

O=C(/C=C/C=C/c1ccc2c(c1)OCO2)N1CCCCC1
inactive: outcome [1] | max response [2] 3% | max response [3] 0.66% | max response [4] 3.15% | outcome [5] | outcome [6] | Potency [7] | Potency [8] | outcome [9] | Potency [11] | Potency [12] | Potency [13]

CCC(=O)OCC(=O)[C@@]1(OC(=O)CC)[C@@H](C)C[C@H]2[C@@H]3CCC4=CC(=O)C=C[C@]4(C)[C@@]3(F)[C@@H](O)C[C@@]21C
inactive: max response [1] -9.64% | max response [2] -7.33% | max response [3] -29.8% | outcome [4] | outcome [5] | outcome [6] | Potency [7] | Potency [8] | outcome [9] | Potency [10] | Potency [11] | Potency [12] | Potency [13] | Potency [14] | Potency [15]

CC(C)[C@@H](C(=O)O)N1Cc2c(cc(O)c3c2O[C@]2(C3)[C@H](C)CCC3C(C)(C)[C@H](O)[C@H](O)C[C@@]32C)C1=O (stereo partly drawn)
inactive: max response [1] 2.63% | max response [2] -15% | max response [3] 2.56% | max response [4] 3.13% | outcome [5] | outcome [6] inactive [at 17.4 µM] | Potency [7] | Potency [8] | outcome [9] | Potency [10] | Potency [11] | Potency [12] | Potency [13] | Potency [14] | Potency [15]

FC(F)(F)Oc1ccc(-c2ccc3nnc(C(F)(F)F)n3c2)cc1
inactive: max response [1] -1.14% | max response [2] -7.41% | max response [3] -4.75% | outcome [4] | outcome [5] | outcome [6] | Potency [7] | Potency [8] | outcome [9] | Potency [10] | Potency [12] | Potency [13] | Potency [14] | Potency [15]

CC1CC=C2C1CC1(O)C(=O)CC2(C)C1(C)CO (stereo not drawn)
inactive: outcome [1] | max response [2] -7.63% | max response [3] 4.08% | outcome [4] | outcome [5] | outcome [6] | Potency [7] | Potency [8] | outcome [9] | Potency [10] | Potency [11] | Potency [12] | Potency [13] | Potency [14] | Potency [15]

Cc1cc(O[C@@H]2O[C@H](COC(=O)CC(=O)O)[C@@H](O)[C@H](O)[C@H]2O)c(C(C)C)cc1O
inactive: max response [1] 0.0068% | max response [2] -1.41% | max response [3] 0.109% | max response [4] -13.3% | outcome [5] | outcome [6] inactive [at 17.4 µM] | Potency [7] | Potency [8] | outcome [9] | Potency [10] | Potency [11] | Potency [12] | Potency [13] | Potency [14] | Potency [15]

CCOC(=O)C(CCc1ccccc1)NC(C)C(=O)N1Cc2ccccc2CC1C(=O)O (stereo not drawn)
inactive: outcome [16] | outcome [17] | outcome [18] | max response [1] -6.01% | max response [2] -4.89% | max response [3] -10.9% | max response [4] -4.78% | outcome [5] | outcome [6] | Potency [7] | Potency [8] | outcome [9] | Potency [10] | Potency [11] | Potency [12] | Potency [13] | Potency [14] | Potency [15]

COc1cc(/C=C/C(=O)OCC2OC(OC3(CO)OC(CO)C(O)C3O)C(O)C(O)C2O)ccc1O (stereo not drawn)
inactive: max response [1] 0.86% | max response [2] 0.768% | max response [3] 2.88% | outcome [4] | outcome [5] | outcome [6] inactive [at 17.4 µM] | Potency [7] | Potency [8] | outcome [9] | Potency [10] | Potency [11] | Potency [12] | Potency [13] | Potency [14] | Potency [15]

CC1(C)C=Cc2c(ccc3c2[N+]([O-])=C2C3(O)CC34NC(=O)C5(CCCN5C3=O)CC4C2(C)C)O1 (stereo not drawn)
inactive: max response [1] -1.3% | max response [2] -1.32% | max response [3] -0.0821% | outcome [4] | outcome [5] | outcome [6] inactive [at 17.4 µM] | Potency [7] | Potency [8] | outcome [9] | Potency [10] | Potency [11] | Potency [12] | Potency [13] | Potency [14] | Potency [15]
